RGS4 inhibitor – human RGS4 inhibition; P49798; Transcreener GDP fluorescence polarization, RGS4-accelerated GTP hydrolysis; Potency, µM (top dose mostly 114 µM), inactives show at the top dose activity change, negative = inhibition, most hits filed as inhibitors; actives 0.039% (n = 390,000); also: % is scaled to controls: 0 for no effect and ±100 for the full control effect; nearly all actives have a fitted effect of over 75% in size
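MLSMR compounds (23 nl, pin-transferred) preincubated 10 min at room temperature with a 500nM (2x) first reagent, then RGS4 at 900nM (2x) plus Transcreener GDP mix added; fluorescence polarization (620/688 nm) read before and after 90 min at 30 °C.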
PTHR1 ag – agonists of human PTHR1 parathyroid hormone receptor | Q03431 | HEK293 GP2 PTHR1 cells, GloSensor cAMP luminescence, 1 h | Potency, µM (titrated, usually from 115 µM), without a hit: top-dose activation, most hits filed as activators | actives 0.075% (n = 410,000) | AID 743266; also: nearly all actives have a fitted effect of over 55% in size
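HEK-293-derived GP2 cells expressing PTHR1 and a GloSensor cAMP reporter, 3,000/well, plated overnight, given luciferin plus IBMX (each 0.5 mM as added) for 1 h at 37 °C, then compound for 1 h at 37 °C. Luminescence was read after 15 min at room temperature.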
GCN5L2 inh – GCN5L2 (KAT2A) acetyltransferase inhibition; Q92830; GCN5L2 HAT assay, ThioGlo1 CoA-SH fluorescence; Potency, µM (series often up to 58.9 µM), for inactives: at the highest dose activity change, negative = inhibition, usual class: inhibitors; actives 0.21% (n = 390,000); also: % is scaled to controls: 0 for no effect and ±100 for the full control effect
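ThioGlo1-coupled HAT assay: 20nM GCN5L2, 70uM acetyl-CoA, 75uM H3(1-25) peptide, pH 7.5. Fluorescence read at 340/540nm at start and after 20 min at room temperature.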
GLP-1R agonist – GLP-1 receptor (human) agonism | P43220 | HEK293 GLP-1R CRE-luciferase, luminescence, 4-6 h; cells express a hypersensitive GLP-1R form | Potency, µM (doses to about 45.6 µM), inactives show at the top dose activation, most hits filed as activators | actives 0.007% (n = 380,000); also: % of control where 0% means no effect
HEK293 tox – cytotoxicity in counter-screen for GLP-1R inverse agonists; AID 624418; HEK293 cAMP-luciferase reporter cells, luminescence, 24 h; actives 0.13% (n = 410,000); Potency, µM (top dose mostly 38.3 µM), for inactives: at the highest dose activity change, negative = inhibition, usual class: inhibitors;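 also: loss of luciferase light is scored as toxicity; % is scaled to controls: 0 for no effect and ±100 for the full control effect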
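Quantitative HTS format, 1536 wells, 200 cells/uL seeded. Compounds: 23 nL, 24 h, 37 °C. Detection: luciferase reagent, luminescence at 12 min RT; decreased signal taken as cytotoxic.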
GLP-1R inv ag – inverse agonists of human GLP-1 receptor; P43220; HEK293 GLP-1R CRE-luciferase, luminescence, 24 h; GLP-1R form is constitutively active; Potency, µM (top dose mostly 38.3 µM), for the others: at the top dose activity change, negative = inhibition, hits mostly inhibitors; actives 1.6% (n = 410,000); also: % is scaled to controls: 0 for no effect and ±100 for the full control effect; nearly all actives have a fitted effect of over 55% in size
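Inverse agonists were sought by their lowering of basal cAMP reporter luciferase output in HEK293 cells stably carrying constitutively active human GLP-1R, after 24 h compound treatment.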
The depositor's hits bear a star; i = inactive; u = inconclusive; x = no result shown; ! = not active in a repeat; [ ] = remark or other dose. Only some compounds are listed: those with a hit (about 1.8% of all), similar ones and a draw of the others. Calls follow the shape of the dose curve; as a rule, active = well fitted curve in the direction sought with a large enough effect; inconclusive = small, poorly fitted or top-dose-only effect, or another doubt; inactive = no such curve, though single readings can be large; an effect the other way counts as inactive or inconclusive. Potency is read from the fitted curve at half-maximal effect.

SMILES	RGS4 inhibitor	PTHR1 ag	GCN5L2 inh	GLP-1R agonist	HEK293 tox	GLP-1R inv ag
COc1cc(S(=O)(=O)NCCOC23CC4CC(CC(C4)C2)C3)c(OC)cc1Cl	-10%	-20%	-13%	7%	5%	0%
CN(CC(=O)NCCCc1ccccc1)Cc1ccc(Br)cc1	-8%	-69%	-1%	1%	0%	u
CCOC(=O)c1c2c(n(C)c1C)C(=O)C(=O)c1ccc(Br)cc1-2	10%[11.4 µM]	-14%	x	10%	-23%	u
CCOC(=O)c1ccc(N=c2sc(C(=O)OC)cc(=O)n2Cc2ccco2)cc1	-36%	-6%	-2%	7%	u	4.5µM*
CN1C2CCC1CC(NC(=O)n1c(=O)[nH]c3ccccc31)C2 (stereo not given)	x	x	x	4%	x	x
CCOC(=O)c1ccc2c(c1)nc(-c1ccc(F)cc1)c1nccn12	-5%	i	-1%	8%	3%	1%
COc1c(C(CC(C)C)OC(C)=O)ccc2c1C(=O)OCc1cc(C)cc(O)c1O2 (stereo not given)	7%	-35%	-27%	4%	-3%	10µM*
CCCC(=O)NC(c1cccc([N+](=O)[O-])c1)c1ccc2cccnc2c1O (stereo not given)	x	i	x	-5%	u	u
O=c1[nH][nH]c2c1[C@@H](c1ccc(F)cc1)O[C@H](C1CCCCC1)C2	x	-4%	x	0%	3%	u
NCC/C=C1/c2ccccc2CSc2ccccc21	-17%	i	-5%	-2%	u	3.2µM*
CCOC(=O)c1c(C)oc2c1c(C=NCc1ccccn1)c(O)c1ccccc12	-25%	-56%	-18%	0%	u	22µM*
CCCCc1ccc(N2C(=NC(=O)C3CCCO3)SC3CS(=O)(=O)CC32)cc1 (stereo not given)	7%[11.4 µM]	i	-6%	-5%	1%	39%
COc1ccc(OC)c(NC(=O)Nc2nnc(N3CCCCC3C)s2)c1 (stereo not given)	-7%[11.4 µM]	-4%	-6%	u	-11%	u
CCC1CCCCN1C(=O)c1ccc([N+](=O)[O-])o1 (stereo not given)	26%	-8%	-6%	6%	-6%	4%
COCCN(C(=O)COC(=O)CCCOc1ccccc1)c1c(N)n(Cc2ccccc2)c(=O)[nH]c1=O	-2%	i	-6%	-11%	-4%	2%
COc1cc(S(=O)(=O)NCCc2c(C)[nH]c3ccc(C)cc23)ccc1Br	10%	-96%	-20%	x	0%	10µM*
COc1ccc(C(C)C)cc1S(=O)(=O)NCCc1c(C)[nH]c2c(Cl)cccc12	13%	i	-1%	x	-27%	u
COc1ccc(C(OCCN2CCC[C@H](C(=O)O)C2)(c2ccc(OC)cc2)c2ccc(OC)cc2)cc1	x	x	0%	x	x	x
COC(=O)c1cc(Cl)ccc1NC(=O)Cn1c(C)cc(C)c(C#N)c1=O	-12%	-23%	3%	-1%	3%	14%
COc1cc(C2C(C#N)=C(N)Oc3cc(C)n(Cc4ccccn4)c(=O)c32)cc2c1OCO2 (stereo not given)	x	x	1%	x	x	x
COc1cc(NC(=O)CCc2c(C)nc3c(-c4ccc(F)cc4)c(C)nn3c2C)cc(OC)c1OC	-8%	i	-9%	0%	5%	9%
Cc1c(C(=O)NCCSCc2cccc(C(F)(F)F)c2)cnn1-c1ccc(Cl)cc1	-9%	-23%	-10%	15%	-4%	5µM*
COc1cc(-c2nnc(SCC(=O)N3c4ccccc4Sc4ccccc43)o2)cc(OC)c1OC	17%	-13%[57.5 µM]	-4%	-3%	-14%	1.3µM*
Cc1[nH]n(-c2ccccc2)c(=O)c1/C=N/N1C(=O)c2cccc3cccc(c23)C1=O	u	i	-5%	6%	u	13µM*
Cc1ccc(C(=O)NC(Cc2c[nH]c3ccccc23)C(=O)O)cc1 (stereo not given)	16%	i	0%	-11%	10%	0%
SMILES	RGS4 inhibitor	PTHR1 ag	GCN5L2 inh	GLP-1R agonist	HEK293 tox	GLP-1R inv ag
Cc1ccc2[nH]cc(C(c3ccccc3)c3ccc(Cl)s3)c2c1 (stereo not given)	13%	-25%	-14%	x	-17%	10µM*
Cc1ccc(CN2CCSc3ccc(C(=O)NCCCN4CCN(C)CC4)cc32)cc1	9%	i	-13%	30%	u	5.6µM*
CCOC(=O)Nc1sc2c(c1C(=O)OCC)CCC2	-40%	-17%[57.5 µM]	0%	8%	3%	-4%
Cc1ccc(C2CC(c3ccc(Br)cc3)=NN2C(=O)CSC2=NN3CCCC(=O)N=C3S2)cc1 (stereo not given)	-24%	-42%	-6%	-1%	-17%	4.5µM*
CCOC(=O)c1ccc(NC(=S)N2CCN(C)CC2)cc1	-28%	4%	7%	2%	13%	-22%
CN(Cc1ccc(C(F)(F)F)cc1)C(=O)c1ccc(Oc2ccccc2)cc1	-29%	-29%	-17%	0%	4%	10µM*
CC(=O)Oc1ccc(/C=N/NC(=O)c2ccc(N(C)S(=O)(=O)c3ccccc3)cc2)cc1	-5%	-18%	-12%	3%	-10%	u
Clc1ccc2c(N/N=C/c3cccc(Br)c3)ccnc2c1	-47%	-22%	-4%	-3%	u	13µM*
Cc1cc(C)c(C(=O)NC2CC(C)(C)Cc3c2cnn3-c2ccccc2)o1 (stereo not given)	-14%	i	-1%	-1%	-3%	10µM*
C[C@H](Cc1ccc(O)c(O)c1)[C@@H](C)Cc1ccc(O)c(O)c1	15µM*	x	u	x	x	x
N/C(=N\OC(=O)Nc1ccccc1)c1ncc([N+](=O)[O-])s1	-12%	-10%	-9%	-1%	u	50%
CCc1ccc2c(CN3CCN(Cc4ccccc4)CC3)cc(=O)oc2c1	2%	-11%	0%	22%	17%	8.9µM*
c1csc(-c2nc(NCC3CCCO3)c3ccccc3n2)c1 (stereo not given)	29%	i	-2%	16%	-12%	u
O=C(CN1CCN(c2ccc(Cl)cc2)CC1)Nc1ccc(F)c(F)c1	39%	-14%	13%	-12%	5%	2.8µM*
